Screens from PubChem BioAssay.
NS1 function inh: inhibitors of influenza NS1 protein function. hit rate 0.4% among 270,000. AID 2326. Potency, µM (highest dose often 46.1 µM); calls by dose curve; further: actives are rising curves; nearly all actives have a fitted effect of over 50% in size
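OD600 was taken as the measure of yeast growth restored by compound in an NS1-expressing S. cerevisiae strain. Cells had been washed out of glucose medium and diluted 1:100 into galactose -URA medium, pH 6.0.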
VACV Venus inh: inhibitors of vaccinia virus (Venus reporter) | Vaccinia virus Venus reporter expression, fluorescence | Potency, µM (series often up to 36.5 µM), usual class: inhibitors | hit rate 0.46% among 330,000 | AID 720580; calls by dose curve; tested in A549 cells; further: nearly all actives have a fitted effect of over 30% in size
Pf growth 96h: P. falciparum growth inhibition at 96 hour, primary screen for plastid delayed-death inhibitors. P. falciparum luciferase reporter growth, 96 h. Potency, µM (top dose mostly 28.7 µM), actives largely listed as inhibitors. hit rate 6.9% among 320,000
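Readout is luminescence from an integrated firefly luciferase in P. falciparum. Red cells, 2% hematocrit and 0.05% parasitemia final, were cultured with compound through two parasite generations (96 hours) at 37 C, 5% CO2.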
Vaccinia mCherry: inhibitors of vaccinia virus infection (mCherry reporter signal); Potency, µM (titrated, usually from 36.5 µM), actives largely listed as inhibitors; hit rate 0.63% among 310,000; AID 720579; Vaccinia virus mCherry reporter infection, fluorescence; calls by dose curve; tested in A549 cells; further: nearly all actives have a fitted effect of over 35% in size
Pf growth 48h: P. falciparum growth inhibition at 48 hours (one generation); P. falciparum luciferase growth in erythrocytes, 48 h; Potency, µM (top dose mostly 28.7 µM), hits mostly inhibitors; hit rate 5.9% among 310,000; AID 504832
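First compound was added to culture medium, then infected red cells at 0.1% parasitemia and 2% hematocrit (final). After incubation at 37 C under 5% CO2, luciferase detection reagent was dispensed and light output recorded.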
HCV inh: inhibitors of hepatitis C virus infection; AID 651820; Potency, µM (titrated, usually from 41.8 µM), most hits filed as inhibitors; hit rate 3.4% among 340,000; Huh7.5.1 HCVcc-Cre infection, luciferase reporter, 44 h
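Luciferase read-out (15 sec integration) after a 15 min room-temperature substrate step quantifies HCVcc-Cre infection. Cells, 1,000 per well, had compound added 4 h post-plating, then virus at ~0.5 moi, and were cultured 44 h.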
A number is an active result; 0 = inactive; ? = inconclusive; - = no result given; [ ] = another dose, or the depositor's remark. Hits are enriched below; roughly 11% of the tested compounds scored in any of these assays. Unless noted, the call rests on the fitted dose curve; in most records, active means well fitted inhibition curve with a large enough effect; inconclusive means small, poorly fitted or top-dose-only effect, or another doubt; inactive means no such curve, though single readings can be large or run the other way.

SMILES | NS1 function inh | VACV Venus inh | Pf growth 96h | Vaccinia mCherry | Pf growth 48h | HCV inh
Cc1ncc2c(c1CNC(=O)/C=C/c1cccs1)CCN(C(=O)c1ccc3c(c1)OCCO3)C2 | - | 0 | - | 0 | - | -
COCCCNC(=O)Cn1c(=O)n(CCCC(=O)NCc2ccc(C)cc2)c(=O)c2ccccc21 | - | 0 | - | 0 | - | -
Cc1ccc(S(=O)(=O)N2CCCCC2)cc1NC(=O)CSc1nnc(N)s1 | 0 | - | 0 | - | 0 | ?
O=C(O)CC1NC(=O)N(c2ccccc2)C1=O (stereo not drawn) | 0 | - | 2.6µM | - | 0 | ?
O=C(NC(=S)Nc1cccc2cc(O)ccc12)c1ccccc1Br | 0 | 0 | 13µM | 0 | 0 | -
CCC1C(c2ccccc2)NC(c2ccccc2)CC1(O)c1ccc(F)cc1 (stereo not drawn) | 0 | - | ? | - | 10µM | 0
N#Cc1ccc(OCC(=O)OCC(=O)Nc2ccc(N3CCOCC3)cc2)cc1 | - | 0 | 0 | 0 | 0 | 0
C/C(=N\NC(=O)c1nnn(-c2nonc2N)c1-c1cccs1)c1ccc(O)cc1 | 0 | 0 | 12µM | 0 | 12µM | ?
CCOc1cc(/C=C2\SC(=S)N(N3CCOCC3)C2=O)ccc1O | 0 | - | 0 | - | 0 | 0
CC(C)N1C(=O)N(c2cccc(Cl)c2)C(C)(O)CC1(C)C (stereo not drawn) | 0 | 0 | 0 | 0 | 0[0.00184 µM] | 0
CCc1cc(-c2[nH]ncc2-c2ccc([N+](=O)[O-])cc2)c(O)cc1OC | 0 | - | 0 | - | 4.7µM | ?
CCCOc1ccc2nc(C)c(CCC)c(SC(=N)N)c2c1 | 0 | - | 6.6µM | - | 1.2µM | 0
CN(C)c1cc(O)c(C(=S)Nc2ccccc2)c(N(C)C)c1 | 0 | 0 | 0 | 0 | ? | 11.2µM
O=C(NCCSCc1ccccc1)c1ccc(C2SCC(=O)N2Cc2ccccc2)cc1 (stereo not drawn) | 0 | 0 | 7.4µM | 0 | - | ?
COc1ccc(-c2cn[nH]c2-c2ccc(OC)cc2O)cc1 | 0 | 0 | 12µM | ? | 9.3µM | ?
Cc1ccc2nc(NC(=O)CSc3[nH]c(=O)ncc3C)sc2c1 | - | 0 | - | 0 | - | -
O=c1cc(-c2ccccc2)oc2ccc(O)cc12 | 0 | - | 0 | - | 0 | ?
COc1ccc(-n2c(C)c(C)c3c(N)ncnc32)cc1 | 0 | 0 | 0 | 0 | 0 | 0
Cc1c(C(=O)N2CCN(c3ccccc3)CC2)sc2ncnc(N3CCN(c4ccccn4)CC3)c12 | 0 | 0 | 0 | 0 | ? | ?
CC(C)(C)C(=O)c1cnc(Nc2ccccc2Cl)s1 | 0 | 0 | 0 | 0[1.46 µM] | 0 | 0
CC(NS(=O)(=O)c1ccc(Br)cc1)c1ccccc1 (stereo not drawn) | 0 | 0 | 0 | 0 | 0 | 0
Cc1ccc(OCCCNC2CCCC2)cc1 | 0 | - | 0 | - | 0 | 0
Cc1ccc([N+](=O)[O-])cc1NC(=O)CCSc1ccc(Cl)cc1 | 0 | 0 | 9.28µM | - | 0 | ?
CCN(C(=O)c1cn(C)c(=O)c2cc(OC)c(OC)cc12)c1cc(C)ccc1C | 0 | 0 | 0 | 0 | 9.3µM | 0
COc1cccc(CNC(=O)[C@@H]2CCCN2C(=O)[C@@H]2CCCN2C(=O)c2ccc(Cl)cc2)c1 | - | 0 | - | 0 | - | -
SMILES | NS1 function inh | VACV Venus inh | Pf growth 96h | Vaccinia mCherry | Pf growth 48h | HCV inh
O=C1CCC(=O)N1c1ccc(S(=O)(=O)Nc2cccc([N+](=O)[O-])c2)cc1 | 0 | - | ? | - | 0 | 0
CCOC(=O)c1c(CN2CCN(CCO)CC2)n(-c2ccccc2)c2cc(Br)c(O)cc12 | 0 | ? | 1.7µM | 0 | 2.1µM | ?
O=C(N/N=C/c1ccco1)c1ccc(OCc2ccccc2)cc1 | 0 | 0 | 0 | 0 | ? | 0
CCCCNC(=S)Nc1cccc(C(C)=O)c1 | 0 | 0 | 0 | 0 | 0 | 0
CC[n+]1c(/C=C2\C=C(C)CC(C)(C)C2)sc2ccccc21 | 0 | 0 | ? | 0 | 0.33µM | 6.3µM
N/C(=N\S(=O)(=O)c1cc(C(F)(F)F)cc(C(F)(F)F)c1)c1ccncc1 | 0 | 0 | ? | 0 | 0 | 0
Fc1cccc(Cl)c1CNCc1cccnc1 | 0 | 0 | 12µM | 0 | 0 | 0
CCCCCn1c(=O)c(C(=O)NCc2ccccc2Cl)c(O)c2ccccc21 | 0 | - | ? | - | 7.38µM | 0
Cc1ccc(CNC(=O)CN(c2cccc([N+](=O)[O-])c2)S(C)(=O)=O)cc1 | 0 | 0 | 0 | 0 | 0 | 0
CCn1c(N)nc2c1c(=O)n(C)c(=O)n2C | 0 | 0 | 0 | 0 | 0 | 0
COc1ccc(CCNC(=O)C23CN(Cc4ccccc4)CC2C(c2ccc([N+](=O)[O-])cc2)=NO3)cc1 (stereo not drawn) | 0 | 0 | ? | ? | 5.2µM | ?
O=C(CC1N=C2c3ccccc3N=C(SCc3ccc(F)cc3)N2C1=O)NCc1ccco1 (stereo not drawn) | 0 | - | 13µM | - | 0.74µM | ?
COc1ccccc1Nc1nc(NCCO)nc(N)c1[N+](=O)[O-] | 0 | 0 | ? | 0 | ? | 0
Cc1cccc2c(C(=O)N3CCN(c4ccccn4)CC3)cc(-c3cccc(Br)c3)nc12 | 0 | - | ? | - | ? | ?
COc1ccc([C@]23Cc4cc(C#N)ccc4C(O2)C2=C(CC4(CCCCC4)OC2=O)O3)cc1 | ? | - | 0.757µM | - | ? | -
CCN(C(=O)c1cn(C)c(=O)c2cc(OC)c(OC)cc12)c1ccccc1C | 0 | 0 | - | 0 | 0 | 0
CC(C)CC(=O)NC(c1ccccc1)c1c(O)ccc2ccccc12 (stereo not drawn) | 0 | 0 | ? | 0 | ? | 0
COc1ccc(NC(=O)NCCCN2CCN(c3cc(C)ccc3C)CC2)cc1 | 0 | 0 | 0 | ? | ? | 10µM
CC(OC(=O)C1CC(=O)N(Cc2ccccc2)C1)C(=O)Nc1cccc(C#N)c1 (stereo not drawn) | 0 | 0 | 6.57µM | 0 | 0 | 0
COc1ccc(OC)c(NC(=O)c2sc3ncnc(N4CCN(c5ccccn5)CC4)c3c2C)c1 | 0 | 0 | ? | 0 | 8.28µM | ?
CCN1CCN(CC(=O)Nc2c(C(=O)OC)[nH]c3cccc(Cl)c23)CC1 | 0 | - | - | - | ? | -
CCC(C)(C)n1nnnc1CN(Cc1cc2cc(OC)ccc2[nH]c1=O)C1CCCC1 | 0 | 0 | 0 | 0 | ? | ?
CC(=O)N(c1ccc(Cl)cc1)c1nc(C)cc(C)c1C#N | 0 | 0 | 7.4µM | 0 | 0 | 0
Cc1ccc(C(=O)NC2CCN(CCCC(=O)c3ccc(F)cc3)CC2)cc1 | 0 | 0 | ? | 0 | 10µM | 0
COc1ccc(NC(=O)Cc2nc3ccccc3[nH]2)cc1 | ? | ? | ? | - | 11.7µM | 0
O=C(NC(c1ccc(Cl)cc1)c1c(O)ccc2ccccc12)c1ccccc1 (stereo not drawn) | ? | ? | 0 | 10µM | 12µM | ?
O=C(CSc1nnnn1C1CCCCC1)Nc1ccccc1N1CCOCC1 | 0 | - | 0 | - | 0 | 0
Cc1ccc(CNC(=O)C23CN(Cc4ccccc4)CC2C(c2cccc([N+](=O)[O-])c2)=NO3)cc1 (stereo not drawn) | ? | 0 | ? | 0 | 10µM | 0
